Bioassay records from PubChem BioAssay.
MEKK2mut PB1 HTS: MEK5 binding signal on mutant MEKK2 PB1, primary screen, biochemical, multiplex bead flow cytometry, Alexa488-MEK5 | Alexa488-MEK5 binding to MEKK2 mutant | percent response, % at 10 µM | hit rate 0.35% among 290,000 | AID 1530, 2009; in the data active means percent response above about 24%, passing the limit was not always enough
GRK2 aptamer HTS: compounds blocking aptamer binding on GRK2 – biochemical, human GRK2, bead flow cytometry, HTS, primary screen; Beta-adrenergic receptor kinase 1 (Homo sapiens), P25098; FAM-aptamer displacement from GRK2; inhibition of aptamer binding, % at 10 µM; hit rate 0.59% among 330,000; AID 488847, 2010;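 active means inhibition of aptamer binding above 40%, roughly 3 SD of noise, on plates passing a quality check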;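 further: median bead fluorescence of bound FAM aptamer so fluorescent compounds give negative values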
Target sequence (P25098 whole entry, looked up): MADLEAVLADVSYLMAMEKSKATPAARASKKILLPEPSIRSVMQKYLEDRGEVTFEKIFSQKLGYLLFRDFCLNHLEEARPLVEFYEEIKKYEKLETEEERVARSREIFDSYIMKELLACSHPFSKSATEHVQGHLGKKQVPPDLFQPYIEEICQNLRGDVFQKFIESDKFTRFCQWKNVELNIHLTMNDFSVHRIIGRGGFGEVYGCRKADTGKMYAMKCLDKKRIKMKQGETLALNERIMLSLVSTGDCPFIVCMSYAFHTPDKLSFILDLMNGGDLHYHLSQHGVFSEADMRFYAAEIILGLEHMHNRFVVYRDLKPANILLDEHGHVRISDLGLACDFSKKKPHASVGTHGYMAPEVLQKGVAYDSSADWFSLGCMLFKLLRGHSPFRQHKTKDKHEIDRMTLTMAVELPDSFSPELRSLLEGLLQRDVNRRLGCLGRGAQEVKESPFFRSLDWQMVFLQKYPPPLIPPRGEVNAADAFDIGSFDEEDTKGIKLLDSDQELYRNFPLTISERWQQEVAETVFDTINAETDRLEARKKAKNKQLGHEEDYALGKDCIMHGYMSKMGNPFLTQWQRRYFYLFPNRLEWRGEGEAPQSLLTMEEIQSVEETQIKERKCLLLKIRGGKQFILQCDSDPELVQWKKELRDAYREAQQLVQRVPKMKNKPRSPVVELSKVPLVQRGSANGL
MEKK2 WT-MEK5: modulators of MEK5 binding to wildtype MEKK2, primary screen, biochemical, multiplex bead flow cytometry, Alexa488-MEK5 | hit rate 1.1% among 290,000 | Mitogen-activated protein kinase kinase kinase 2 (Homo sapiens), Q9Y2U5 | Alexa488-MEK5 binding to MEKK2 WT; actives lie on both sides | binding response (% of control), % at 10 µM | AID 1531, 2009; in the data active means binding response below about 67% or above about 130%
MEKK3 PB1 HTS: modulators of MEKK3-MEK5 PB1 binding, primary screen, biochemical, wildtype MEKK3, multiplex bead flow cytometry, Alexa488-MEK5; AID 1529, 2009; bead-based flow cytometry, Alexa488-MEK5 binding to MEKK3; actives lie on both sides; 0 = blocked by unlabeled MEK5, 100 = vehicle; Mitogen-activated protein kinase kinase kinase 3 (Homo sapiens), Q99759; binding response (% of control), % at 10 µM; hit rate 1.4% among 290,000;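 active means binding response more than 3 SD above or below the average of its plate-row segment, actives on both sides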;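 further: Alexa488 bead fluorescence after subtracting the streptavidin-only scavenger bead signal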
MEKK2wt confirm: modulators of MEK5 binding to wildtype MEKK2, confirmation, biochemical, single concentration, multiplex bead flow cytometry | shares compounds with MEKK3 PB1 HTS | Alexa488-MEK5 binding to MEKK2 WT; actives lie on both sides | binding response (% of control), % at 10 µM | hit rate 2.4% among 5,900; in the data active means binding response below about 16% or above about 210%; inactive means in between
MEKK2mut-MEK5: mutant MEKK2 PB1-MEK5 binding signal retest – biochemical, single concentration, multiplex bead flow cytometry, confirmation; shares compounds with MEKK3 PB1 HTS; Alexa488-MEK5 binding to MEKK2 mutant; percent response, % at 10 µM; hit rate 2% among 5,900; in the data active means percent response mostly above about 71%, no sharp cut-off; inactive means mostly below about 38%;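 further: higher means compound restores mutant binding toward wildtype level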
MEKK3 confirm: MEKK3 wild-type PB1 binding to MEK5, inhibitors, confirmation, biochemical, bead multiplex flow cytometry, single concentration, wildtype; shares compounds with MEKK3 PB1 HTS; Alexa488-MEK5 binding to MEKK3; stronger effect = lower value; binding response (% of control), % at 10 µM; hit rate 1.8% among 5,900; AID 1894, 2009;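 active means binding response below 72% of control, or above a set upper limit, though filed actives all read lower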;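 further: 100% = DMSO only wells and 0% = binding blocked by excess unlabeled MEK5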
* = called active by the depositor; [ ] = another dose, or the depositor's remark. Most compounds without a hit are left out; they make up all but 2.5% or so of the library.

OC1(c2cccc(C(F)(F)F)c2)CCN(Cc2nnnn2CCc2ccccc2)CC1 was read as MEKK2mut PB1 HTS 14.0, GRK2 aptamer HTS 1.0, MEKK2 WT-MEK5 99.0 and MEKK3 PB1 HTS 90.0.
c1ccc(-n2nc3c(ccc4cnnc43)[nH]2)cc1 was read as MEKK2mut PB1 HTS -1.0, GRK2 aptamer HTS 0.0, MEKK2 WT-MEK5 98.0 and MEKK3 PB1 HTS 96.0.
For COc1ccc(C)cc1-n1nnnc1SCC1CCCO1 (stereo not drawn) the results were MEKK2mut PB1 HTS 24.0*, GRK2 aptamer HTS 3.0, MEKK2 WT-MEK5 103.0, MEKK3 PB1 HTS 103.0, MEKK2wt confirm 114.0, MEKK2mut-MEK5 17.0 and MEKK3 confirm 106.0.
Screening CCOCC(=O)Nc1ccc(OCc2ccccc2)cc1 returned MEKK2mut PB1 HTS 3.0, GRK2 aptamer HTS 2.0, MEKK2 WT-MEK5 101.0 and MEKK3 PB1 HTS 99.0.
Screening CCc1ccc(-n2c(SCC(=O)c3ccc4c(c3)NC(=O)CO4)nc3ccccc3c2=O)cc1 returned MEKK2mut PB1 HTS 0.0, GRK2 aptamer HTS 0.0, MEKK2 WT-MEK5 93.0 and MEKK3 PB1 HTS 94.0.
CCN(CC)c1ccc(/C=N/NC(=O)c2cccc(S(=O)(=O)Nc3ccccc3OC)c2)cc1 was read as MEKK2mut PB1 HTS 3.0, GRK2 aptamer HTS 2.0, MEKK2 WT-MEK5 100.0 and MEKK3 PB1 HTS 101.0.
`CN(C)CCn1c(COc2ccccc2)nc2ccccc21` gave GRK2 aptamer HTS 0.0.
`CCCCCCN(C(=O)CCl)c1ccccc1` gave MEKK2mut PB1 HTS -44.0, GRK2 aptamer HTS 4.0, MEKK2 WT-MEK5 48.0, MEKK3 PB1 HTS 41.0*[inhibitor], MEKK2wt confirm 94.0, MEKK2mut-MEK5 -3.0 and MEKK3 confirm 99.0.
`Cc1cc(N/N=C/c2ccc(Cl)cc2Cl)nc(NCc2ccccc2)n1` gave MEKK2mut PB1 HTS 38.0, GRK2 aptamer HTS 1.0, MEKK2 WT-MEK5 161.0*, MEKK3 PB1 HTS 102.0, MEKK2wt confirm 164.0, MEKK2mut-MEK5 38.0 and MEKK3 confirm 105.0.
Screening CN(CC(=O)NCc1ccccn1)S(=O)(=O)c1ccc2ccccc2c1 returned MEKK2mut PB1 HTS 0.0, GRK2 aptamer HTS 1.0, MEKK2 WT-MEK5 111.0, MEKK3 PB1 HTS 135.0*, MEKK2wt confirm 100.0, MEKK2mut-MEK5 2.0 and MEKK3 confirm 95.0.
Cn1c(=O)oc2cc(S(=O)(=O)Nc3ccc(F)cc3)ccc21 was read as MEKK2mut PB1 HTS 13.0, GRK2 aptamer HTS 0.0, MEKK2 WT-MEK5 109.0 and MEKK3 PB1 HTS 108.0.
For COCCN1C(=O)/C(=C/c2ccc(N3CCCC3)cc2C)SC1=S the results were MEKK2mut PB1 HTS -36.0, GRK2 aptamer HTS 0.0, MEKK2 WT-MEK5 20.0*[inhibitor], MEKK3 PB1 HTS 59.0, MEKK2wt confirm 24.0, MEKK2mut-MEK5 -33.0 and MEKK3 confirm 56.0*.
For O=CN1CCN(C(=O)COc2ccc(Cl)cc2Br)CC1 the results were MEKK2mut PB1 HTS 0.0, GRK2 aptamer HTS 1.0, MEKK2 WT-MEK5 108.0, MEKK3 PB1 HTS 149.0*, MEKK2wt confirm 98.0, MEKK2mut-MEK5 -3.0 and MEKK3 confirm 101.0.
CN(C)CCC(=O)c1ccc(Cl)cc1 was read as MEKK2mut PB1 HTS 27.0*, GRK2 aptamer HTS 0.0, MEKK2 WT-MEK5 112.0, MEKK3 PB1 HTS 110.0, MEKK2wt confirm 99.0, MEKK2mut-MEK5 -4.0 and MEKK3 confirm 99.0.
CCCn1c(SC(C(=O)Nc2cccc(OC)c2)c2ccccc2)nc2ccccc2c1=O (stereo not drawn) was read as MEKK2mut PB1 HTS 0.0, GRK2 aptamer HTS 0.0, MEKK2 WT-MEK5 110.0, MEKK3 PB1 HTS 142.0*, MEKK2wt confirm 96.0, MEKK2mut-MEK5 -5.0 and MEKK3 confirm 97.0.
`Cc1cc(=O)c2n(Cc3ccccc3Cl)nc[n+]2[nH]1` gave MEKK2mut PB1 HTS -3.0, GRK2 aptamer HTS 0.0, MEKK2 WT-MEK5 93.0 and MEKK3 PB1 HTS 96.0.
`C#CCOCCOCCOCCNc1nc(N2CCN(C(=O)[C@H](CCC(=O)O)n3cc(C(N)Cc4ccc(O)cc4)nn3)CC2)nc(N2CCN(C(=O)[C@H](Cc3cc4ccccc4[nH]3)n3cc(C(N)CC(C)C)nn3)CC2)n1` (stereo partly drawn) gave MEKK2mut PB1 HTS 29.0, GRK2 aptamer HTS 0.0, MEKK2 WT-MEK5 145.0*, MEKK3 PB1 HTS 107.0, MEKK2wt confirm 120.0, MEKK2mut-MEK5 8.0 and MEKK3 confirm 102.0.
Screening COc1ccccc1NC1=NCC(=O)N1Cc1ccccc1 returned MEKK2mut PB1 HTS 47.0*, GRK2 aptamer HTS 0.0, MEKK2 WT-MEK5 58.0, MEKK3 PB1 HTS 58.0, MEKK2wt confirm 102.0, MEKK2mut-MEK5 0.0 and MEKK3 confirm 100.0.
For CCOC(=O)C(C)NC(=O)CCc1nnc2ccc(N3CCCCC3)nn12 (stereo not drawn) the results were MEKK2mut PB1 HTS 7.0, GRK2 aptamer HTS 0.0, MEKK2 WT-MEK5 105.0 and MEKK3 PB1 HTS 102.0.
Screening COc1ccccc1N1CCN(S(=O)(=O)c2ccccc2F)CC1 returned MEKK2mut PB1 HTS -21.0, GRK2 aptamer HTS 0.0, MEKK2 WT-MEK5 63.0, MEKK3 PB1 HTS 45.0*[inhibitor], MEKK2wt confirm 106.0, MEKK2mut-MEK5 6.0 and MEKK3 confirm 102.0.
Screening O=S(=O)(NCCCc1ccccc1)c1ccccc1 returned MEKK2mut PB1 HTS 5.0, GRK2 aptamer HTS 0.0, MEKK2 WT-MEK5 98.0 and MEKK3 PB1 HTS 101.0.
For O=C(CNC(=O)c1ccccc1)N/N=C/c1cc(Br)ccc1O the results were MEKK2mut PB1 HTS 0.0, GRK2 aptamer HTS 2.0, MEKK2 WT-MEK5 104.0 and MEKK3 PB1 HTS 91.0.
COc1ccc(CCN2C(=O)C(Oc3ccccc3)C2c2ccc3c(c2)OCO3)cc1 (stereo not drawn) was read as MEKK2mut PB1 HTS 1.0, GRK2 aptamer HTS 0.0, MEKK2 WT-MEK5 108.0, MEKK3 PB1 HTS 150.0*, MEKK2wt confirm 107.0, MEKK2mut-MEK5 -3.0 and MEKK3 confirm 102.0.
`CCOC(=O)c1ccc(Nc2nc(N)c3cc(OC)c(OC)cc3n2)cc1` gave MEKK2mut PB1 HTS 30.0*, GRK2 aptamer HTS 6.0, MEKK2 WT-MEK5 141.0*, MEKK3 PB1 HTS 113.0, MEKK2wt confirm 169.0, MEKK2mut-MEK5 37.0 and MEKK3 confirm 106.0.
